Sampled rows, rich in hits. Any-hit rate of the full collection: about 2.4%.
D2 ag-1: human D2 receptor agonism in beta-arrestin assay | P14416 | DiscoveRx PathHunter D2 beta-arrestin, luminescence, 90 min; 100% = 57 uM dopamine signal | activation, % (concentration not given with the values) | 360,000 tested, 0.084% active | AID 624465; in the data active = activation above about 40%
Target sequence (P14416 whole entry, looked up): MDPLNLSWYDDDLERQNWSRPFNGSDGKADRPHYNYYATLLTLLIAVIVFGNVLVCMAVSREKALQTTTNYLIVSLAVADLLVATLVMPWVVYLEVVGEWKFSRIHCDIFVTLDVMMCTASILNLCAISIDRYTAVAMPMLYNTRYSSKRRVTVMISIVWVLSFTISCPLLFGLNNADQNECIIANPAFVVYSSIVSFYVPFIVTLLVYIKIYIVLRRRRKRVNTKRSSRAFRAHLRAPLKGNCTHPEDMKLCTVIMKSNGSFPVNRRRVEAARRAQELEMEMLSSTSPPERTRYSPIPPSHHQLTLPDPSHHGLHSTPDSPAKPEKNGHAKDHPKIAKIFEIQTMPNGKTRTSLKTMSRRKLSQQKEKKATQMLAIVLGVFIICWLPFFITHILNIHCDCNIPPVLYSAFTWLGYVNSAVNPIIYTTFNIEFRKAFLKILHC
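DiscoveRx PathHunter D2 beta-arrestin cells (2,100/well) attached overnight, then compound-stimulated 90 min at 37 C in HBSS/10 mM HEPES/0.1% Tween-20 buffer; beta-galactosidase complementation read by luminescence after 1 h at ambient temperature. Dopamine 57 uM final (EC100) as control.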
D2 antagonist: antagonizes the human D2 dopamine receptor; P14416; HEK293 TREx D2 cells, calcium flux, dopamine EC80; inhibition, % at 10 µM; 340,000 tested, 2% active; in the data active = inhibition above about 30%; inactive = below that, where a call was filed
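In this primary screen, negative modulation is detected by tracking calcium flux after an EC80 dopamine challenge in inducible HEK293 T-REx D2 cells preexposed to test compound for 180 s.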
D2 ag-2: agonists of human D2 dopamine receptor | P14416 | HEK293 T-REx D2 cells, calcium flux agonist mode | activation, % at 2 µM | 340,000 tested, 0.53% active;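 active = activation over 3 SD above normal in the single-dose calcium agonist read, cut at about 30% in these data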
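Tetracycline-induced HEK293 Trex cells with D2 receptor force-coupled to calcium signaling, plated overnight at 30 C and loaded with no-wash calcium dye. Calcium flux read kinetically for 180 s after compound addition; responses flag agonists.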
D2 PAM-1: positive allosteric modulators of human D2 dopamine receptor; P14416; DiscoveRx D2 beta-arrestin cells, luminescence, 90 min; 100% = 57 uM dopamine signal; potentiation, % (concentration not given with the values); 360,000 tested, 0.23% active; AID 624464; in the data active = potentiation above about 50%
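PathHunter beta-arrestin assay in DiscoveRx D2 cells. Compounds were added with an EC20 of dopamine (50 nM final) for 90 min at 37 deg C. Luminescence was read 1 h after detection reagent, with 57 uM dopamine as the EC100 control.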
D2 PAM-2: positive allosteric modulators of human D2 dopamine receptor. HEK293 T-REx D2, calcium flux, EC20 dopamine potentiation. potentiation, % at 10 µM. 340,000 tested, 0.34% active. AID 485347. P14416;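 active = potentiation over 3 SD above the plate norm, cut at about 30% in these data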
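Potentiation of an EC20 dopamine calcium response is measured in a force-coupled, tetracycline-inducible Hek293 Trex D2 line. Compound-only kinetic reads over 180 s flag agonists before dopamine addition.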
A number is an active result; 0 = inactive; ? = inconclusive; - = no result shown.

SMILES | D2 ag-1 | D2 antagonist | D2 ag-2 | D2 PAM-1 | D2 PAM-2
Cc1nc2ccc(NC(=O)c3cc([N+](=O)[O-])cc([N+](=O)[O-])c3Cl)cc2s1 | 0 | 0 | 0 | 63 | 0
CCN(CC(=O)Nc1cc(Cl)ccc1C)C(=O)COc1cccc2c1OC(C)(C)C2 | 0 | 43 | 0 | 0 | 0
O=C(NCc1ccco1)C1OCCc2ccccc21 (stereo not given) | 0 | 0 | 0 | 0 | 0
Cc1ccc(-c2nc3c(c(SCc4ccc(Br)cc4)n2)Cc2c(CO)cnc(C)c2O3)cc1 | - | - | 0 | - | 0
NC(=O)C1CCN(S(=O)(=O)c2cccc(S(=O)(=O)N3CCCCC3)c2)CC1 | 0 | 70.4 | 0 | 0 | 0
Cc1c(Cc2ccccc2)sc(/N=C/c2c(O)ccc3ccccc23)c1C(N)=O | 0 | 0 | 0 | 57 | 0
Cc1ccccc1CN1C(=O)c2ccccc2S(=O)(=O)c2ccc(C(=O)OCC3CCCO3)cc21 (stereo not given) | - | - | 0 | - | 0
CCN(CC)CCSc1nnc2c3cc(F)ccc3n(Cc3ccccc3)c2n1 | 0 | 0 | 0 | 0 | 0
COc1ccc(C(c2nnnn2C2CCCC2)N2CCC(C)CC2)cc1 (stereo not given) | 0 | 0 | 0 | 0 | 30
Oc1ccccc1C1Nc2cccc3cccc(c23)N1 | 0 | 0 | 0 | 60.5 | 0
Cc1c(C(=O)N/N=C/c2ccoc2)cccc1[N+](=O)[O-] | 0 | 67 | 0 | 0 | 0
COc1ccc(S(=O)(=O)NCc2cccnc2)cc1Br | 0 | 0 | 0 | 60 | 0
O=[N+]([O-])c1nn(-c2ccc3c(c2)OCCO3)n(O)c1=Nc1ccc(Cl)cc1 | 0 | 0 | 0 | 51.0 | 0
Cc1ccc(Nc2nc(C)c(NC(=O)c3ccc(C)cc3)c(Nc3ccc(C)cc3)n2)cc1 | - | - | - | - | 0
COc1ccc(CCNC(=O)c2n[nH]c3ccccc23)cc1 | 0 | 42 | 0 | 0 | 0
COc1ccc(NC(=O)CCc2nnc3ccc(N4CCC(C)CC4)nn23)cc1 | 0 | 0 | 0 | 0 | 0
CC(=O)N(C)/C=C1\Sc2ccccc2C1=O | 0 | 0 | 0 | 0 | 0
COc1ccccc1C1CCN(Cc2c(C)[nH]c3ccccc23)CC1 | 0 | 56.2 | 0 | 0 | 0
CN(C(=O)c1ccncc1)c1nnc(-c2ccccn2)s1 | 0 | 35 | 0 | 0 | 0
CCOC(=O)CCCCCN1C(=O)c2cccc3cccc(c23)C1=O | 0 | 0 | 0 | 0 | 30.5
COc1ccc2cc(CN(CCc3ccccc3)Cc3nnnn3CC3CCCO3)c(=O)[nH]c2c1 (stereo not given) | 0 | 0 | 0 | 0 | 0
CCCCN(C)C(=O)CSc1nc2ccccc2nc1Cc1ccc(C)cc1 | - | - | 0 | - | 0
Cc1c(Cl)cccc1N1CC(c2nc3ccccc3n2Cc2ccccc2F)CC1=O (stereo not given) | - | - | 0 | - | 0
OCCC1CN(Cc2cccc(-n3cccn3)c2)CCN1Cc1ccccc1 (stereo not given) | 0 | 57.8 | 0 | 0 | 0
COc1cc(C(=O)O/N=C(\N)c2ccc([N+](=O)[O-])cc2)cc(OC)c1OC | 0 | 0 | 0 | 0 | 0
SMILES | D2 ag-1 | D2 antagonist | D2 ag-2 | D2 PAM-1 | D2 PAM-2
COC(=O)c1ccc(NC(=O)CC2C(=O)N(c3ccccc3)C(=O)N2Cc2ccc(F)cc2)cc1 (stereo not given) | - | - | 0 | - | 0
COC(=O)c1cc(NC(=O)CN(c2ccccc2)S(=O)(=O)N(C)C)ccc1Cl | - | - | - | - | 0
COc1ccc(NC(=O)C2CCCN2S(=O)(=O)c2ccc(F)cc2)cc1 (stereo not given) | 0 | 30 | 0 | 0 | 0
CSc1ccc(CCNC(=O)CCn2c(=O)c3cccn3c3cccnc32)cc1 | - | - | - | - | 0
CC(C)(C)CC(=O)Nc1nnc(CCc2ccccc2)s1 | 0 | 0 | 0 | 0 | 0
CC(C)C(=O)Nc1nnc2n1CCS2 | - | - | 0 | - | 0
COc1ccc(N2CCN(S(=O)(=O)c3c(C)nc4scc(C)n4c3=O)CC2)cc1 | 0 | 0 | 0 | 0 | 0
COc1ccc(NCc2nnc(SCC(=O)NCc3ccco3)n2-c2ccccc2OC)cc1 | 0 | 0 | 0 | 0 | 0
Cc1cccc(-c2nc3scc(CCNS(=O)(=O)c4ccc(F)cc4C)n3n2)c1 | - | - | 0 | - | 0
CCN(CC)S(=O)(=O)c1ccc(C(=O)OCCN2C(=O)c3cccc4c(N5CCOCC5)ccc(c34)C2=O)cc1 | 0 | 0 | 0 | 0 | 0
CC1CCCC(NC(=O)CC2Nc3ccccc3NC2=O)C1C (stereo not given) | 0 | 30.5 | 0 | 0 | 0
Oc1ccccc1CNCCCN1CCOCC1 | 0 | 0 | 0 | 0 | 0
CCCCCn1c(S(=O)(=O)O)nc2ccccc21 | 0 | 0 | 0 | 0 | 0
O=C1c2cccc3c(N4CCCCC4)ccc(c23)C(=O)N1c1cccc(O)c1 | 0 | 0 | 57.2 | 0 | 0
NCCC(=O)N1c2ccccc2Sc2ccc(Cl)cc21 | 0 | 48.1 | 42.4 | 0 | 0
COC(=O)c1cnn(-c2ccc(C)c(C)c2)c1-n1cccc1 | 0 | 30 | 0 | 0 | 0
CCCN1CCN(CCNC(=O)Nc2ccccc2Cl)CC1 | 0 | 0 | 0 | 0 | 0
S=C(NC1CCCCC1)NC1CC2CCC(C1)N2Cc1ccccc1 (stereo not given) | 0 | 76.9 | 0 | 0 | 0
CCOc1ccccc1-n1c(SCC(=O)N2CCCC2)nnc1-c1ccc(O)cc1 | 0 | 0 | 0 | 0 | 31
CCCCn1c(NCCC)nc2c1c(=O)[nH]c(=O)n2C | 0 | 0 | 0 | 0 | 40
Cc1cc(C)nc(NN2C(=O)C=CC2=O)n1 | 0 | 0 | 0 | 0 | 0
N=c1c2c(-c3ccccc3)c(-c3ccccc3)n(Cc3ccco3)c2ncn1Cc1ccccc1 | 0 | 0 | 0 | 0 | 0
Brc1ccc(C=Nc2ccc(Nc3ccccc3)cc2)s1 | ? | 0 | 0 | 87.4 | 0
C=CCOc1ccc(/C=C/C(=O)OCC(=O)NNC(=O)c2ccccc2F)cc1 | 0 | - | - | 0 | -
O=C(CSc1n[nH]c(-c2ccncc2)n1)Nc1ccccc1Cl | 0 | 0 | 0 | 0 | 0
SMILES | D2 ag-1 | D2 antagonist | D2 ag-2 | D2 PAM-1 | D2 PAM-2
COc1cccc(/C=C/C(=O)Nc2ccc3nc4n(c(=O)c3c2)CCCC4)c1OC | 0 | 0 | 0 | 0 | 35
CCc1nc(SCC(=O)Nc2ccccc2OC)c2c(C)c(C)sc2n1 | 0 | 0 | 0 | 0 | 0
Cc1ccc(NC(=O)Nc2nnc(SCC(=O)N3CCC(C)CC3)s2)cc1 | - | - | 0 | - | 0
COc1ccc(-c2[nH]ncc2CN2CCN(C(=O)c3cccs3)CC2)c(F)c1 | 0 | 0 | 0 | 0 | 0
Cc1ccc(NC(=O)Cn2cc(S(=O)(=O)NC(C)C)c(S(=O)(=O)NC(C)C)c2)cc1Cl | - | - | 0 | - | 0
COc1ccc(Cl)cc1NC(=O)Cn1cc(C(=O)c2ccncc2)c(=O)c2cc(C)ccc21 | - | - | 0 | - | 0

Screens deposited in PubChem BioAssay by National Center for Advancing Translational Sciences (NCATS).
